Screening data deposited in PubChem BioAssay by The Scripps Research Institute Molecular Screening Center.
PAFAH2 inh: PAFAH2 enzyme inhibitors, primary screen, biochemical, fluorescence polarization, human; Platelet-activating factor acetylhydrolase 2, cytoplasmic (Homo sapiens), Q99487; recombinant PAFAH2, FP-rhodamine activity probe; AID 492956, 2010; inhibition, % at 3.39 µM; 340,000 compounds, 0.99% hits;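 active = inhibition above the mean over all tested compounds plus 3 SD, cut at about 30% in these data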;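 also: inhibitors block probe labeling of enzyme so polarization drops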
PP5 inh: PP5 phosphatase inhibitors, primary screen, biochemical, fluorescence | inhibition, % at 6.7 µM | Serine/threonine-protein phosphatase 5 (Homo sapiens), P53041 | 320,000 compounds, 0.18% hits | purified PP5c, OMFP substrate fluorescence;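 active = inhibition above the campaign's mean inhibition across all tested compounds plus 3 SD, cut at about 9.5% in these data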
PP1 counter: PP1-alpha phosphatase inhibitors, primary screen, counter-screen for PP5 inhibitor project, biochemical, fluorescence, OMFP substrate, single point. Serine/threonine-protein phosphatase PP1-alpha catalytic subunit (Homo sapiens), P62136. purified PP1alpha. inhibition, % at 6.7 µM. 320,000 compounds, 0.9% hits. AID 2235, 2010;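 active = inhibition above the mean inhibition of all tested compounds plus 3 SD, computed separately for each screening campaign, cut at about 15% in these data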
Target sequence (P62136 whole entry, looked up): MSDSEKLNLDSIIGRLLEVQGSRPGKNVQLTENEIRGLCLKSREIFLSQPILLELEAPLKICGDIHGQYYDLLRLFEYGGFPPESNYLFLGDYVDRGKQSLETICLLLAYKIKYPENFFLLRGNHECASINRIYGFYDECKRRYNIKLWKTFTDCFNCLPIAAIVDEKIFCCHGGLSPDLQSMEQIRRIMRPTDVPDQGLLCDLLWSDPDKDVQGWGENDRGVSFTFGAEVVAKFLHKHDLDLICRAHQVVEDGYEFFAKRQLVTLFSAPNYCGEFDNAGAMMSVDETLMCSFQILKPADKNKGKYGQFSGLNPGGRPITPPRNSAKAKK
PAFAH1B3 FP inh: PAFAH1B3 enzyme inhibitors, primary screen, biochemical, fluorescence polarization, human; inhibition, % at 3.39 µM; recombinant PAFAH1B3, FP-rhodamine probe; Platelet-activating factor acetylhydrolase IB subunit alpha1 (Homo sapiens), Q15102; 340,000 compounds, 0.28% hits; AID 492972, 2010;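 active = inhibition above the screen-wide average of all tested compounds plus 3 SD, cut at about 25% in these data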
Target sequence (Q15102 whole entry, looked up): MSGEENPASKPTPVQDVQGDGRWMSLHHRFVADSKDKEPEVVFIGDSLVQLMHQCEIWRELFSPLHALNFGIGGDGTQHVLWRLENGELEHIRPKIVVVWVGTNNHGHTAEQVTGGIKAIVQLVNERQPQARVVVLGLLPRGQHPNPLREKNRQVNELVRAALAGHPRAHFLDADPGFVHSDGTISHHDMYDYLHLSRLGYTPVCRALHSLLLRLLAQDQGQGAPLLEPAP
PAFAH1B2 FP inh: PAFAH1B2 enzyme inhibitors, primary screen, biochemical, fluorescence polarization, human. inhibition, % at 3.39 µM. recombinant PAFAH1B2, FP-rhodamine activity probe. 340,000 compounds, 1.2% hits. AID 492953, 2010. Platelet-activating factor acetylhydrolase IB subunit alpha2 (Homo sapiens), P68402;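 active = inhibition above the mean of all tested compounds plus 3 SD, cut at about 24% in these data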
pPAFAH inh: pPAFAH enzyme inhibitors, primary screen, biochemical, fluorescence polarization, human | Platelet-activating factor acetylhydrolase (Homo sapiens), Q13093 | recombinant pPAFAH, FP-rhodamine probe fluorescence polarization | inhibition, % at 3.39 µM | 330,000 compounds, 1.5% hits | AID 463082, 2010;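 active = inhibition above the mean inhibition across the screen plus 3 SD, cut at about 25% in these data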;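 also: inhibitors block binding of the rhodamine activity-based probe so polarization drops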
PP1 confirm: PP1 phosphatase inhibitors, confirmation, biochemical, fluorescence, OMFP substrate, triplicate; shares compounds with PP1 counter; purified PP1alpha; inhibition, % at 6.7 µM; 1,900 compounds, 52% hits;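 active = mean PP1 inhibition above a set limit taken from the earlier primary screen, cut at about 15% in these data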
PP5 counter: PP5 phosphatase inhibition by PP1 hits, confirmation, counter-screen for PP1 inhibitor project, biochemical, fluorescence, triplicate; shares compounds with PP1 counter; purified PP5c, OMFP fluorescence; inhibition, % at 6.7 µM; 1,900 compounds, 4% hits; AID 2360, 2010;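 active = mean PP5 inhibition over triplicate wells above about 9.5% taken from the earlier PP1 screen, limit read from the data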
Of the large screens only hits and unclear results are named; the others gave an inactive call (follow-up assays come after a bar, where shown). A selection: hits, their analogues and other compounds. The true share with any hit is near 3.4%.

Cc1ccc(C2CC(c3cccs3)=NN2C(=O)CSc2nc(=O)n3ccc(C)cc3n2)cc1 (stereo not drawn)	PP1 counter 22 | PP1 confirm 16 | PP5 counter inactive
CCOC(=O)N1CCN(C(=O)CN(C2CCCCC2)S(=O)(=O)c2ccc(C)cc2)CC1	none
O=C(Nc1ccc(Br)cc1)c1ccc(N2C(=O)C3CC=C(Cl)CC3C2=O)cc1 (stereo not drawn)	PP1 counter 27 | PP1 confirm 26 | PP5 counter inactive
CCOc1ccc(CCNC(=O)C2CC(=O)N(Cc3ccc(C)cc3)C2)cc1OCC (stereo not drawn)	none
Cc1sc2nc(CN3CCCC3)nc(N3CCN(S(=O)(=O)c4cccc(F)c4)CC3)c2c1C	PP1 counter 19 | PP1 confirm inactive | PP5 counter inactive
CCCCc1ccc(Nc2nc(CCC)cc(=O)[nH]2)cc1	PP1 counter 17.6, pPAFAH inh 28.7 | PP1 confirm inactive | PP5 counter inactive
CCC[n+]1c2ccccc2cc2ccccc21	PP1 counter 25 | PP1 confirm 20 | PP5 counter inactive
Cc1ccc(S(=O)(=O)N2CCC(=O)N(C(COCc3cccc(C(F)(F)F)c3)Cc3ccccc3)CC2)cc1 (stereo not drawn)	PP1 counter 20.1 | PP1 confirm inactive | PP5 counter inactive
CC(C)CNC(=O)C1CCN(CC2CCCCC2)CC1	none
COc1ccc(CN2C(=O)c3cccnc3C2Nc2cc(Cl)ccc2OC)cc1 (stereo not drawn)	PP1 counter 27.0 | PP1 confirm 26.0 | PP5 counter inactive
COc1cc(/C=C2/NC(=O)N(CC(=O)Nc3ccc(C)cc3)C2=O)ccc1Oc1ccc([N+](=O)[O-])cn1	PP1 counter 19.4 | PP1 confirm 23.4 | PP5 counter inactive
CCN(CC)S(=O)(=O)c1ccc(N2CCN(S(=O)(=O)c3ccccc3C#N)CC2)nc1	none
CCC(=O)N(Cc1cc2cc(OC)ccc2[nH]c1=O)c1ccc(C)cc1	none
COc1cc(/C=N/NC(=O)c2ccccc2O)ccc1OCC(=O)Nc1ccccc1	PP1 counter 18.3 | PP1 confirm 15.6 | PP5 counter inactive
CC(=O)Cn1ncc(N2CCOCC2)c(Cl)c1=O	none
Cc1ccc2c(c1)/C(=N/OC(=O)c1ccc(F)cc1)CCS2	none
Cc1ccc(C(=O)N/C(=C/c2ccco2)C(=O)N2CCC(C)CC2)cc1	none
O=C(COC(=O)c1ccco1)Nc1ccc2[nH]c(=O)[nH]c2c1	none
CCOC(=O)c1sc2nc3c(SCCC#N)cc(C(=O)c4cc(F)ccc4O)cn3c(=O)c2c1C	none
NC(=O)c1ccccc1OCC(=O)O	none
Cc1cc2oc(=O)cc(-c3cc4ccccc4o3)c2cc1O	PP1 counter 24 | PP1 confirm 21 | PP5 counter inactive
O=C(OCc1nnc(-c2ccccc2)o1)c1cccnc1Cl	none
O=C(CNS(=O)(=O)c1ccc(Br)cc1Cl)OCC(=O)c1ccc[nH]1	PP1 counter 35 | PP1 confirm inactive | PP5 counter inactive
Cc1sc(N(C(=O)CCc2ccccc2)c2ccc(C(=O)O)cc2)nc1-c1ccccc1	PP1 counter 19.5, PAFAH1B2 FP inh 34.3, pPAFAH inh 25.3 | PP1 confirm 15.2 | PP5 counter inactive
CCOC(=O)C1=C(O)C(=O)NC(c2ccccc2)=C(OC2CCCCC2)C1	PP1 counter 24 | PP1 confirm 31 | PP5 counter inactive
CCOC(=O)C1(C)C=C(Nc2ccccc2)C(=O)N1c1ccccc1 (stereo not drawn)	PP1 counter 29.1 | PP1 confirm inactive | PP5 counter inactive
C/C(=N/O)c1ccccn1	PP1 counter 36.2 | PP1 confirm inactive | PP5 counter inactive
c1ccc(-c2nc(N3CCCCCC3)c3ccccc3n2)nc1	PP1 counter 27 | PP1 confirm 26 | PP5 counter inactive
COc1ccc(C(=O)N/N=C/c2sc3ccccc3c2O)cc1	none
O=C(N/N=C/c1ccncc1)c1cccc(NC(=O)c2ccc(Cl)cc2)c1	PP1 counter 30.7 | PP1 confirm inactive | PP5 counter inactive
CC(=O)Nc1cccc(NC(=O)CCn2cnc3cc(C)c(C)cc32)c1	none
C#CCOCCOCCOCCNc1nc(N2CCN(C(=O)CCCCCCCCCCNC(=O)[C@H](CO)n3cc(CCCSC)nn3)CC2)nc(N2CCN(C(=O)CCCCCCCCCCNC(=O)[C@H](CO)n3cc(CCCSC)nn3)CC2)n1	PP1 counter 30.4 | PP1 confirm 21.9 | PP5 counter inactive
C=CCn1cc(/C=N/Nc2nc3ccccc3[nH]2)c2ccccc21	PP1 counter 22 | PP1 confirm 30 | PP5 counter inactive
COc1ccc(OC)c(NC(=O)Nc2cc(NC(=O)Nc3cc(OC)ccc3OC)c(C)nc2C)c1	none
O=C(Nc1ccc(N2CCCC2)cc1)c1ccccc1[N+](=O)[O-]	PP1 counter 19.0 | PP1 confirm inactive | PP5 counter inactive
COCCN1Cc2cc3cc(C)ccc3nc2SC1=Nc1ccc(OC)cc1	none
Cc1sc(N)nc1-c1ccccc1	none
Cc1ccc(-c2nn(-c3ccccc3)cc2C2CC(c3cccs3)=NN2C(=O)CCC(=O)O)cc1 (stereo not drawn)	PP1 counter 18.9 | PP1 confirm inactive | PP5 counter inactive
O=C(NNS(=O)(=O)c1ccccc1)c1ccccc1-n1cccc1	none
CCCCCCCCCC[N+](C)(C)CC/C=C1/c2ccccc2Sc2ccc(Cl)cc21	PP1 counter 41 | PP1 confirm inactive | PP5 counter inactive
CCN(C(=O)c1cc2c(=O)[nH]c3ccc(C)cc3c2s1)c1ccc(F)cc1	PP1 counter 18 | PP1 confirm 17 | PP5 counter inactive
